The inhibition is the relative decrease from the control value, in per cent.

Values joined by “and” are separate entries in the source; they are usually repeats but may differ in a detail not shown here. Equal entries are not always repeated. Records with an inconclusive call do not appear. Active and inactive are the calls of the source.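 Rule for the calls, unless noted: active = binding below the plate cutoff, the plate median minus 3 SD, with a reading above zero; inconclusive = below the plate cutoff but reading exactly zero; inactive = the rest.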

Experiment [1] is described as follows: yeast TOR pathway RPL19A-GFP modulators, primary screen, cell-based, S. cerevisiae, multiplex flow cytometry (AID 1862; in the data active = percent of DMSO control GFP below about 86%;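 note: lower values mimic rapamycin by blocking the RPL19A rise seen in DMSO cells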). To be noted: S. cerevisiae RPL19A-GFP strain, flow cytometry fluorescence, 3 h; at 10 µM; stronger effect = lower value. (In general: A flow cytometer gives signals particle by particle.)
Experiment [2] is described as follows: modulators of MEP2-GFP levels in yeast, primary screen, S. cerevisiae, multiplex flow cytometry (AID 1867;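 active = GFP response, as percent of the DMSO control, above the screen-wide mean plus 3 SD, about 139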;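 note: median GFP channel fluorescence of barcode-gated MEP2-GFP cells measured by flow cytometry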). To be noted: S. cerevisiae MEP2-GFP strain, 3 h, at 10 µM, stronger effect = higher value, 100% means same as DMSO wells.
Experiment [3] is described as follows: modulators of CIT2-GFP expression in yeast, primary screen, S. cerevisiae, GFP fusion, multiplex flow cytometry (AID 1870;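 active = percent response above a set limit, the screen-wide mean plus 3 SD, cut at about 130% in these data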;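 note: barcoded CIT2-GFP strain pooled with four other GFP strains with rapamycin as positive control; median GFP fluorescence per well over plate mean of DMSO wells so 100% = DMSO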). To be noted: 3 h, at 10 µM, stronger effect = higher value.
The nature of experiment [4]: modulators of LAP4-GFP expression in yeast, primary screen, S. cerevisiae, multiplex flow cytometry (AID 1873;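 active = GFP signal, as percent of the solvent control, above the screen mean plus 3 SD, about 149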). To be noted: 3 h, at 10 µM, stronger effect = higher value.
Experiment [5] in a line: modulators of AGP1-GFP expression in yeast TOR pathway, primary screen, cell-based, multiplex flow cytometry, S. cerevisiae (AID 1887;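 active = GFP signal above the screen-wide mean plus 3 SD, that is over about 124.5% of the solvent control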;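 note: AGP1-GFP fusion strain of S. cerevisiae within a five-strain barcoded multiplex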). To be noted: 3 h, at 10 µM, stronger effect = higher value.
Experiment [6] in a line: inhibitors of CD8+ T cell-vesicle binding, pilot screen, LFA-1/ICAM-1 modulator project, MLPCN validation set, flow cytometry (AID 2523;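 active = response below a set limit, under 55% cells CD8-positive and vesicle-bound, and CD8 cells' 90th-percentile brightness under 279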;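 for vesicle binding response: mean PE anti-B7-1 fluorescence of CD8+ cells relative to row control; 100% = QL9-loaded vesicles with DMSO vehicle in the same plate row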). To be noted: 2C mouse CD8+ T cells, at 7 µM, stronger effect = lower value; double positive events: measured here: CD8+/vesicle+ event percentage.
For experiment [7], the target named is Integrin beta-1 (Homo sapiens) + Integrin alpha-4 (Homo sapiens) (UniProt P13612+P05556). Nature of the experiment: inhibition of HUTS-21 binding to VLA-4, pilot screen, VLA-4 allosteric modulator project, U937 cells, HUTS-21 mAb, flow cytometry, validation set (AID 2674;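 active = inhibition above 50%, about 3 SD of the validation set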;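 note: antibody binding induced by the VLA-4 ligand LDV present at three times its Kd; 0% = LDV ligand with antibody and no compound and 100% = antibody without LDV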). To be noted: HUTS-21 LIBS mAb binding, at 6.7 µM, stronger effect = higher value, binding induced by LDV ligand.

Experiment [8] can be described thus: superoxide lowering in aged yeast cells, pilot screen, validation compound set (AID 2706;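 active = superoxide response below 65% of plate, a cut near 3 SD across the whole screen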;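 note: yeast exposed to compound for one week at 30 degrees C before staining; 100% = mean of all compound wells on the same plate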). Particulars: S. cerevisiae aging, superoxide DHE fluorescence; at 10 µM; stronger effect = lower value.
The target of experiment [9] is Beta-adrenergic receptor kinase 1 (Homo sapiens) (UniProt P25098). Nature of the experiment: GRK2 binders displacing RNA aptamer, biochemical, validation, human GRK2, bead flow cytometry (AID 488806;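 active = aptamer binding inhibition above 30%, about 3 SD of noise from non-fluorescent compounds; inactive = inhibition at or below 30%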). Particulars: bead-bound GRK2, FAM-aptamer displacement, at 10 µM, stronger effect = higher value.
Experiment [10] deals with Beta-2 adrenergic receptor (Homo sapiens) (UniProt P07550). In words: beta2AR agonists driving receptor internalization, pilot screen, cell-based, FAP fluorogen, flow cytometry, validation set (AID 504459;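 active = percent response above 42, roughly 3 SD of non-fluorescent test compounds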;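 note: agonist-driven loss of surface beta2AR via internalization measured by FAP dye flow cytometry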). Particulars: Am2.2-beta2AR cells, FAP surface receptor flow cytometry; at 10 µM; stronger effect = higher value.
For experiment [11], the target named is AP-2 complex subunit beta (Homo sapiens) (UniProt P63010). Nature of the experiment: inhibitors of arrestin peptide binding to AP2, pilot screen, biochemical, validation set, GST-AP2 beads, flow cytometry (AID 504541;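 active = inhibition above 54%, about 3 SD of non-fluorescent compounds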;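 note: AP2 carries R879A mutation and is captured from E. coli lysate; bead-bound FITC arrestin peptide fluorescence measuring arrestin peptide binding to AP2; 0% = DMSO wells and 100% = excess unlabeled arrestin peptide control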). To be noted: FITC arrestin peptide, at 10 µM, stronger effect = higher value, AP2 beta2 appendage fragment, R879A mutant.
The nature of experiment [12]: yeast V-ATPase proton transport modulators, S. cerevisiae, pHLuorin, HTS validation (AID 504600; in the data active = response above about 15%;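 note: plate controls were DMSO for no effect and reference compound for full effect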). To be noted: S. cerevisiae pHLuorin cytosolic pH, at 10 µM, stronger effect = higher value.
The subject of experiment [13] is anti-desmoglein-3 scFv antibody binding to human DSG3. In words: inhibitors of anti-DSG3 scFv binding to DSG3, pilot screen, biochemical, validation compound set, bead-based, flow cytometry (AID 588368).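 Note: signal is the median channel fluorescence of bead-bound GFP antibody.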 Particulars: Protein G beads, DSG3-Fc, scFv-GFP binding, at 10 µM, stronger effect = lower value.
Experiment [14] in a line: inhibitors of fungal efflux pumps CDR1, CDR2, MDR1, pilot screen, validation compound set, multiplex, phenotypic (AID 588506;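 active = efflux inhibition above 0.42, the validation set average plus 4 SD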;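 note: Nile Red retained in cells so higher fluorescence means more efflux inhibition; 0 = negative control wells and 1 = enniatin B 25 µM full block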). To be noted: S. cerevisiae pump-expressing triplex, Nile Red efflux flow cytometry; at 10 µM; stronger effect = higher value; the pumps come from Candida albicans.
Experiment [15] deals with ATP-binding cassette sub-family B member 6 (Homo sapiens) (UniProt Q9NP58). Nature of the experiment: ABCB6 transporter inhibitors, pilot screen, K562-ABCB6 cells, flow cytometry, validation set (AID 588550;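 active = inhibition above the screen-wide mean plus 3 SD, about 51%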;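 note: 0% = DMSO wells and 100% = benzethonium chloride 70 µM positive control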). Particulars: K562-ABCB6 porphyrin accumulation, 1 h, at 10 µM, stronger effect = higher value.
The nature of experiment [16]: promoters of myeloid differentiation in arrested cells, primary screen, cell-based, GFP/MAC1 double positive, flow cytometry, validation set (AID 588685;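 active = differentiation response of at least 50%, scaled between solvent and reference control, from cells with both markers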;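 note: compound exposure lasts four days before antibody staining and flow analysis; 0% = DMSO wells and 100% = 5 µM fulvestrant positive control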). To be noted: ER-HoxA9 marrow cells, stronger effect = higher value, normalized: vehicle 0, fulvestrant 100.

Chain of Integrin beta-1 (Homo sapiens) + Integrin alpha-4 (Homo sapiens) (P05556 whole entry, looked up): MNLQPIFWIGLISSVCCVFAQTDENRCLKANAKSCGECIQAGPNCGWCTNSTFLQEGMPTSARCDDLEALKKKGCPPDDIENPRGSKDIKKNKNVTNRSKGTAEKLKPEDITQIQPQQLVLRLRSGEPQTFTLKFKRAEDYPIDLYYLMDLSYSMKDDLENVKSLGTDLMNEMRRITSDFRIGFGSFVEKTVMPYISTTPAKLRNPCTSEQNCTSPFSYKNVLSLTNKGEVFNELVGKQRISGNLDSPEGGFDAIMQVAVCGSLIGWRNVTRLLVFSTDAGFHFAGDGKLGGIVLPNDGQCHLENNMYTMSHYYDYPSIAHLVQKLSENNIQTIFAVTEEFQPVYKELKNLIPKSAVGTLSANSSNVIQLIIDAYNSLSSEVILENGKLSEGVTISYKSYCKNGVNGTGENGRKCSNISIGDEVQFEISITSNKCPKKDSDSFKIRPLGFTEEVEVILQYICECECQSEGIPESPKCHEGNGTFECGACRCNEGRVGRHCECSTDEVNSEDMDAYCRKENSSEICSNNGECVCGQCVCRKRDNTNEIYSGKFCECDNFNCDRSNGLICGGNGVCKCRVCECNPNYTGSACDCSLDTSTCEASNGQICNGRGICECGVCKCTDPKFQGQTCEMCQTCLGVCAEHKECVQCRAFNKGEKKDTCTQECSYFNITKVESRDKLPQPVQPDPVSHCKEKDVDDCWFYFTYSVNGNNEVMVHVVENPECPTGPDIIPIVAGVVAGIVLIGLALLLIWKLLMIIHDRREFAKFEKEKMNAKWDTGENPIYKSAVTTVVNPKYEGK
Chain of Integrin beta-1 (Homo sapiens) + Integrin alpha-4 (Homo sapiens) (P13612 whole entry, looked up): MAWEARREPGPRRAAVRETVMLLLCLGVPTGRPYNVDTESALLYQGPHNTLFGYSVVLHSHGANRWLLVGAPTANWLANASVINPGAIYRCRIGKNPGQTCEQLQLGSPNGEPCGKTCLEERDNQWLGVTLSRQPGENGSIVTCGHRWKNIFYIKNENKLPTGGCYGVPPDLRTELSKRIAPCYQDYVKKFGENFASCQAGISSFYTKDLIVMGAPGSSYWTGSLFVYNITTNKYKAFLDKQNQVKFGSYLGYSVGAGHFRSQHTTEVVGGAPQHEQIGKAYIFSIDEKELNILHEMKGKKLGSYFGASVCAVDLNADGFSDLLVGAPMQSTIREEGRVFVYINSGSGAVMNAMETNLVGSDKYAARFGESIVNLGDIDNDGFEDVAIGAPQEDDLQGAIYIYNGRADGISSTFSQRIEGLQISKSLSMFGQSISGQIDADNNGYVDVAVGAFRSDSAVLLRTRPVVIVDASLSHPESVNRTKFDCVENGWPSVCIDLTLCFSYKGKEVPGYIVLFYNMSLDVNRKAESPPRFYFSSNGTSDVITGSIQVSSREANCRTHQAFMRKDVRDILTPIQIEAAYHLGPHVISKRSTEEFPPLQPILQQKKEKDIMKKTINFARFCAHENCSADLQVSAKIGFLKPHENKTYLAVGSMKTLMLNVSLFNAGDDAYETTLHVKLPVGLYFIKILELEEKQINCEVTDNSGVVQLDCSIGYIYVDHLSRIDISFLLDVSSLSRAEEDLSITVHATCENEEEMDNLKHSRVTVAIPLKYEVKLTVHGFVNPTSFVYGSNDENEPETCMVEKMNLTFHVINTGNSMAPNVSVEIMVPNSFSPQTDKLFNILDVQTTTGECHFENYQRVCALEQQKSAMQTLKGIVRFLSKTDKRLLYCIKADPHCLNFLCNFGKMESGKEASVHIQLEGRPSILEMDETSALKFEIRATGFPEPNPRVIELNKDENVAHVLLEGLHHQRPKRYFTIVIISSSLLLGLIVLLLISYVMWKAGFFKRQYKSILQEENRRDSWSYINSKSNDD
Chain of Beta-2 adrenergic receptor (Homo sapiens) (P07550 whole entry, looked up): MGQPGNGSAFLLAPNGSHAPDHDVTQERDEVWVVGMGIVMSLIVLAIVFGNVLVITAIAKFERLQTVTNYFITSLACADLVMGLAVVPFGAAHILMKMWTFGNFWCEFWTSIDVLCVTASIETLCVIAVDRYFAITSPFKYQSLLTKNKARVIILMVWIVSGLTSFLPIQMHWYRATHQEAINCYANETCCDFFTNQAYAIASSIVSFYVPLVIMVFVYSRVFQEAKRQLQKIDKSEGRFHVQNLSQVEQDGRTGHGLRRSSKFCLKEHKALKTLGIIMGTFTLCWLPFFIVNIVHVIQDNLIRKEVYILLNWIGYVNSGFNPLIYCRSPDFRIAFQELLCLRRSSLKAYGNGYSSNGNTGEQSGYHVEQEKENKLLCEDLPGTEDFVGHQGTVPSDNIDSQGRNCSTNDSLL
Chain of Beta-adrenergic receptor kinase 1 (Homo sapiens) (P25098 whole entry, looked up): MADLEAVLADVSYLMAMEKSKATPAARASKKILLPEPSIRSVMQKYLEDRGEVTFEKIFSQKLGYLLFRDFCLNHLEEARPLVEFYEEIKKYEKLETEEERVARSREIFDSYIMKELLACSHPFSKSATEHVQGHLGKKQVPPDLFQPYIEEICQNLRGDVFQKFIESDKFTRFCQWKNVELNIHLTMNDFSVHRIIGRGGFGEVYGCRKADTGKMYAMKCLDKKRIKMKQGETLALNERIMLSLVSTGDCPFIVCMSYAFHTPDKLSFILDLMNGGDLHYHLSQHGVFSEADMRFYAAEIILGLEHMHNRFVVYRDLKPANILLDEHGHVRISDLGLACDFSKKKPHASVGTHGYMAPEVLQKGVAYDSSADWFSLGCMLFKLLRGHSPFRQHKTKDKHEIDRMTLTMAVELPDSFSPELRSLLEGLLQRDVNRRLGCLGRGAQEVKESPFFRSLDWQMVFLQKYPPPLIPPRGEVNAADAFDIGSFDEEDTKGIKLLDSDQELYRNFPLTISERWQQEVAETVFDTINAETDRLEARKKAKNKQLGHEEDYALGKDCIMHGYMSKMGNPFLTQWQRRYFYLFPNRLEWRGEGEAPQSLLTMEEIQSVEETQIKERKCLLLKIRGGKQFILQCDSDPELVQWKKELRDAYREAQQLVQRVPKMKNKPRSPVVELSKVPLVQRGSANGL
Chain of ATP-binding cassette sub-family B member 6 (Homo sapiens) (Q9NP58 whole entry, looked up): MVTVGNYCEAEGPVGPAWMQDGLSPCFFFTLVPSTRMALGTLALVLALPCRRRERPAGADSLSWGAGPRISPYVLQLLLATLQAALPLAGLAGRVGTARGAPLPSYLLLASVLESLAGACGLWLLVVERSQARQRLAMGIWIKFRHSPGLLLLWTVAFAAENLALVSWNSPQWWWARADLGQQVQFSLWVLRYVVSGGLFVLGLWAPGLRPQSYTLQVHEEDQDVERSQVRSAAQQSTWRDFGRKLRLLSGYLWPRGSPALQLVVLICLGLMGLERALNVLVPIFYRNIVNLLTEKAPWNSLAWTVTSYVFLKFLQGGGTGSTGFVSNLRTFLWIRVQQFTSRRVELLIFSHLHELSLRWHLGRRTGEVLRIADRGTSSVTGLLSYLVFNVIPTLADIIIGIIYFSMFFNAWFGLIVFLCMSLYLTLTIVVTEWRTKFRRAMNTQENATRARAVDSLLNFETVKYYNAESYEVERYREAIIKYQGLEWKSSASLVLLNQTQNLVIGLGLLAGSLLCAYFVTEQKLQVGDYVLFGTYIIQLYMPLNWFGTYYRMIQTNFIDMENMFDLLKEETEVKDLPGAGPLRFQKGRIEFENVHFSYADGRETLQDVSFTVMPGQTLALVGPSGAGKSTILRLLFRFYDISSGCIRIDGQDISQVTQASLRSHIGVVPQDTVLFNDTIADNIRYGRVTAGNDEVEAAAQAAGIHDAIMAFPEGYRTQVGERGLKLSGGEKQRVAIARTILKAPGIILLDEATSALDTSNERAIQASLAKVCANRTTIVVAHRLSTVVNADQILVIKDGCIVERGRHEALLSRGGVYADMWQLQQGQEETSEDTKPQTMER
Chain of AP-2 complex subunit beta (Homo sapiens) (P63010 whole entry, looked up, the tested form may be a part, one chain of several): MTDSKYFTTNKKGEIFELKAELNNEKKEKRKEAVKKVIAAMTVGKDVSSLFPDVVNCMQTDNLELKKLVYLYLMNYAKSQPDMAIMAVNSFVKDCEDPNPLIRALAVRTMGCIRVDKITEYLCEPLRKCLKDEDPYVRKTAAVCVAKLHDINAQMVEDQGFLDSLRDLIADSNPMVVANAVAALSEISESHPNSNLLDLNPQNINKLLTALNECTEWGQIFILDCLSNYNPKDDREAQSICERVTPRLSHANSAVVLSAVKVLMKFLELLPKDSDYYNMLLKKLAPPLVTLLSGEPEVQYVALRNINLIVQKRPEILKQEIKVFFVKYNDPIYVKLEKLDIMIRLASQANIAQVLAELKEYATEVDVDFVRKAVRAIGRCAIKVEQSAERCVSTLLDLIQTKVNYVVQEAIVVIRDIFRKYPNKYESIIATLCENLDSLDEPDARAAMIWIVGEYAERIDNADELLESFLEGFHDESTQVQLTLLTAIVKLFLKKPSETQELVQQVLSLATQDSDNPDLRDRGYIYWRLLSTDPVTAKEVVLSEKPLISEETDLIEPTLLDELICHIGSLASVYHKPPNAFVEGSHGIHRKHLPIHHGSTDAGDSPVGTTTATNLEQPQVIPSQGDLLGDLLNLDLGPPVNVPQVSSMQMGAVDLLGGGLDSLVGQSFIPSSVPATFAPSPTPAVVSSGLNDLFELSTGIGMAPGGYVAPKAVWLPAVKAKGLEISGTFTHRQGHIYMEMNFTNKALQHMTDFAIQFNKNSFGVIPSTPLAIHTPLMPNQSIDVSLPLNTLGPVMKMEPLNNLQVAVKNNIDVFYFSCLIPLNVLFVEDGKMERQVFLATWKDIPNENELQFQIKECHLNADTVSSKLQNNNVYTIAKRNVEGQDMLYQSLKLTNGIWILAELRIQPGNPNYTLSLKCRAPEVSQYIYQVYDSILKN

Take `Cc1ccc2c(c1)C1(C(=O)N2)N2CCCC2C(C(=O)c2ccc3ccccc3c2)C12C(=O)Nc1ccccc12` (stereo not given): in [1], the percent of DMSO control GFP was 107% (inactive). Further, the results for the GFP response vs DMSO in [2] and in [4] were 93% (inactive) and 89.4% (inactive), respectively. Also, in experiment [3], the percent response of DMSO control was 115% (inactive). The GFP response, % of DMSO in [5] was 101% (inactive). The double positive events in [6] came out at 60.9%. The vesicle binding response in [6] was 224% (inactive). The results for the inhibition in [7], in [11] and in [15] were -8.75% (inactive), -0.28% (inactive) and -11% (inactive), respectively. For the same compound, the superoxide response (% of plate) in experiment [8] was 94.8% (inactive). In addition, the aptamer binding inhibition in experiment [9] is 1% (inactive). The response in experiment [10] was 3.54% (inactive); in experiment [12], 2.26% (inactive). Moreover, in experiment [13], the binding (% of control) was 97.2% (inactive). Moreover, the efflux inhibition (fraction of control) in experiment [14] was 0.24 (inactive). Moreover, the differentiation response in experiment [16] is -0.73% (inactive).

With `COc1ccc(/C=C/C(=O)Nc2ccccc2C(=O)O)cc1OC`, the percent of DMSO control GFP in experiment [1] is 111% (inactive). The results for the GFP response vs DMSO in experiment [2] and in experiment [4] were 110% (inactive) and 76.9% (inactive), respectively. Also, the percent response of DMSO control in experiment [3] was 106% (inactive). Moreover, the GFP response, % of DMSO in experiment [5] is 99.5% (inactive). The compound also returned a double positive events in [6] of 60.2%. Moreover, the vesicle binding response in [6] was 50.8% (inactive). In addition, the inhibition in [7] was -5.64% (inactive); in experiment [11], -8.31% (inactive); in experiment [15] it was 3% (inactive). Also, in [8], the superoxide response (% of plate) is 123% (inactive). Besides, in [9], the aptamer binding inhibition was 3% (inactive). Moreover, the response in experiment [10] is 12.8% (inactive); in experiment [12], 6.81% (inactive). The binding (% of control) in [13] is 96.9% (inactive). In addition, the efflux inhibition (fraction of control) in experiment [14] was 0.02 (inactive). In experiment [16], the differentiation response was -5.62% (inactive).

With `COc1cc(CNc2nnnn2C)ccc1OCc1ccc(F)cc1Cl`, the percent of DMSO control GFP in [1] is 102% (inactive). Further, the GFP response vs DMSO in [2] is 101% (inactive); in experiment [4], 92.3% (inactive). Besides, the percent response of DMSO control in [3] is 98.2% (inactive). For the same compound, the GFP response, % of DMSO in experiment [5] is 97.2% (inactive). Besides, the double positive events in experiment [6] came to 66.7%. In addition, the vesicle binding response in [6] is 150% (inactive). In addition, the inhibition in [7] was 3.98% (inactive); in [11] it was 16.9% (inactive); in experiment [15] it was 7% (inactive). Besides, the superoxide response (% of plate) in [8] is 51.5% (active). Besides, the aptamer binding inhibition in experiment [9] is -1% (inactive). The response in [10] is 15.7% (inactive); in experiment [12], 0.17% (inactive). Besides, the binding (% of control) in experiment [13] was 104% (inactive). For the same compound, the efflux inhibition (fraction of control) in experiment [14] was 0.68 (active). Besides, the differentiation response in experiment [16] is -5.68% (inactive).

As for `O=C(NCc1ccco1)/C(=C\C=C\c1ccccc1)NC(=O)c1ccccc1Br`, the percent of DMSO control GFP in experiment [1] is 108% (inactive). In addition, the GFP response vs DMSO in experiment [2] is 107% (inactive); in experiment [4], 110% (inactive). Besides, in [3], the percent response of DMSO control was 110% (inactive). Besides, the GFP response, % of DMSO in experiment [5] is 106% (inactive). The compound also gave a double positive events in [6] of 60.6%. Moreover, the vesicle binding response in [6] was 139% (inactive). The inhibition in experiment [7] was -14.5% (inactive); in experiment [11] it was 5.44% (inactive); in experiment [15], -4% (inactive). The superoxide response (% of plate) in experiment [8] was 95.8% (inactive). The aptamer binding inhibition in [9] is 0% (inactive). The response is 12.9% (inactive) in experiment [10] and 1.56% (inactive) in experiment [12]. The binding (% of control) in [13] is 104% (inactive). The efflux inhibition (fraction of control) in experiment [14] is -0.045 (inactive). In experiment [16], the differentiation response was -3.11% (inactive).

As to `CCCCOc1cc(C(=O)NCCN(CC)CC)c2ccccc2n1`, the percent of DMSO control GFP in experiment [1] is 94.8% (inactive). In addition, the GFP response vs DMSO in experiment [2] was 128% (inactive); in experiment [4] it was 79.8% (inactive). Further, the percent response of DMSO control in experiment [3] is 106% (inactive). In addition, in experiment [5], the GFP response, % of DMSO is 92.8% (inactive). The double positive events in experiment [6] was 48.4% and 71.1%. Moreover, in experiment [6], the vesicle binding response is 187% (inactive) and 185% (inactive). Further, the inhibition in experiment [7] was 13.8% (inactive) and 14.2% (inactive); in experiment [11], -5.17% (inactive) and -1.67% (inactive); in experiment [15] it was 11% (inactive) and 10% (inactive). Further, the superoxide response (% of plate) in experiment [8] was 88.6% (inactive) and 105% (inactive). In addition, the aptamer binding inhibition in experiment [9] is -2% (inactive) and -3% (inactive). Further, the response in experiment [10] is -3.62% (inactive); in experiment [12], -31% (inactive) and -1.46% (inactive). Also, the binding (% of control) in experiment [13] is 145% (inactive) and 101% (inactive). The efflux inhibition (fraction of control) in [14] was 0.03 (inactive) and 0.09 (inactive). Also, the differentiation response in experiment [16] is 7.87% (inactive) and 9.01% (inactive).

Values taken from PubChem BioAssay.
